# MT1-MMP txn act – MT1-MMP promoter transcription activation. HT1080 MT1-MMP promoter luciferase reporter, luminescence, overnight; active compounds read high. activation factor at 10 µM. actives 0.16% (n = 86,000);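 active = activation factor of at least 2 for MT1-MMP transcription at 10 µM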
# PostGolgi ctrl – inhibits growth of the yeast control strain. efflux-deficient yeast background strain, growth absorbance A615, 16 h. AID 738. inhibition, % at 10 µM. actives 5% (n = 98,000)
# PostGolgi yeast – growth inhibition of a yeast mutant, post-Golgi transport screen | actives 0.9% (n = 98,000) | AID 739 | post-Golgi transport phenotypic cell assay | inhibition, % at 10 µM;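 also: yeast cells grown in 1536-well plates; yeast grown about 18 h at 30C before absorbance read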
# Measles CPE – protection of cells from measles virus. protection (pct of control), % at 4 µM. Measles virus-infected cells, CPE protection, absorbance. actives 1.5% (n = 140,000). AID 841; in the data active = protection mostly above about 24%, no sharp cut-off; inactive = mostly below about 26%
# Hits are given with their value; – = inactive; · = not tested or not shown. In the library only some 5.3% were active in any assay of this set; here they are far more common. Rule as the data show it, unless noted: active = inhibition above about 30%; inactive = the rest.
SMILES,MT1-MMP txn act,PostGolgi ctrl,PostGolgi yeast,Measles CPE
CCCOC(=O)Nc1ccc(S(=O)(=O)Nn2cnnc2)cc1,–,–,–,–
O=C(COC(=O)C12CC3CC(CC(C3)C1)C2)NCCc1ccccc1,·,40,–,43
Cc1ccc(Cn2ccc(NC(=O)CCSc3nc(-c4ccco4)cc(C(F)(F)F)n3)n2)cc1,–,50,–,–
CN(C)S(=O)(=O)c1cccc(NC(=S)NN=C(Cc2ccccc2)Cc2ccccc2)c1,·,·,·,–
CC(Sc1nnc(-c2ccccc2Br)n1-c1cccc(C(F)(F)F)c1)C(N)=O (centres undefined),·,·,·,–
N#CC(C(=O)C1CCCCC1)c1nc2ccccc2[nH]1 (centres undefined),–,47,–,–
CCN(CC)CCN(C(=O)Cn1nnc(-c2ccc(OC)c(OC)c2)n1)C(C(=O)NC1CCCC1)c1ccc(F)cc1 (centres undefined),·,–,–,–
O=C(Nc1ccc2ccccc2c1)[C@H]1C[C@@H]1[C@H](NP(=O)(c1ccccc1)c1ccccc1)c1ccccc1,–,·,·,·
COc1cc(C)c(NC(=S)Nc2cccc(Cl)c2C)cc1OC,·,·,·,–
O=C(c1nc2ncccn2n1)N1CCN(c2ccccc2)CC1,–,–,–,42.6
CC(=O)N1CCc2cc(S(=O)(=O)NCCC(=O)N3CCc4ccccc4C3)ccc21,–,–,–,–
C1=C(CCNC2=NCCCCC2)CCCC1,–,31.9,–,–
CCCCOC(=O)C1=C(C)Nc2nnnn2C1c1ccc(OC)c(OC)c1OC (centres undefined),–,–,–,46
CC(C)CCOC(=O)C1C(c2ccccc2)C(C(=O)O)C1c1ccccc1 (centres undefined),–,–,–,–
COC(=O)c1ccccc1NC(=O)c1sc(=S)n(C)c1N,–,36,–,–
COc1ccc(C(=O)n2nc(C)cc2Nc2ccccc2)cc1,2.1,–,–,–
Cc1ccc(-c2nc3sc4c(N)ncnc4c3c3c2CCCC3)cc1,·,–,–,25
Cc1nc(-c2cccc(NS(=O)(=O)c3ccc4ccccc4c3)c2)cs1,–,39,–,–
CCNC(=S)NNC(=O)c1cc(Br)cs1,·,·,·,–
Cc1ccc(C2CC2c2n[nH]c(=S)n2-c2cccc(Cl)c2)cc1 (centres undefined),·,·,·,–
Cc1ccccc1NC(=O)CSCc1nc(N)nc(Nc2ccccc2C)n1,·,·,·,–
O=C(N/N=C\c1cc(Br)cs1)C1COc2ccccc2O1 (centres undefined),–,37.4,–,–
CC(CNC(=O)C(C)C)NC(=O)C(C)C (centres undefined),·,–,–,27
CCOc1cc(N2CCOCC2)c(OCC)cc1NC(=O)c1ccc(OCc2c(C)noc2C)c(OC)c1,·,·,·,–
O=c1cccccc1NCc1ccccc1,·,–,–,–
SMILES,MT1-MMP txn act,PostGolgi ctrl,PostGolgi yeast,Measles CPE
CCOC(=O)C1CCCC(NS(=O)(=O)c2ccc(NC(C)=O)cc2)C1 (centres undefined),–,–,–,91
Cn1ncc(Cl)c1C(=O)NC(=S)Nc1sc2c(c1C#N)CCCCC2,·,–,–,–
Cc1nn(Cc2ccc(C(=O)Nc3ccccc3C(F)(F)F)o2)c(C)c1Br,–,34,–,–
CCOC(=O)C(NC(=O)CC)(N1CCc2ccccc2C1)C(F)(F)F (centres undefined),–,–,–,–
COc1ccc(-n2c(-c3ccccc3)cc3c2CCCC3=O)cc1,·,68,–,–
Cc1cc(Br)ccc1OCC(=O)NNC(=O)c1cnccn1,·,·,·,37
COc1cc(C)ccc1OCCOCCOc1ccccc1Br,·,42.4,–,–
CCCn1c2c(c(O)c(C(=O)Nc3ncccc3C)c1=O)CCCC2,–,43,–,–
O=C(Nc1cc(S(=O)(=O)N2CCOCC2)ccc1Cl)C(=O)c1c(-c2ccccc2)cc2ccccn12,–,100,93,–
CC(C)[C@H](NC(=O)NC1CCCc2ccccc21)C(=O)O (some centres undefined),–,33,–,20
CCCCOC(=O)Nc1ccc(S(=O)(=O)Nn2cnnc2)cc1,–,–,–,18
Cc1cc(C)nc(Nc2nc(C)c3cc4c(cc3n2)OCO4)n1,–,36.0,–,–
CCCSc1nnc2nc(C)cc(C)n12,–,–,–,–
CSc1nc2nccc(-c3ccc(Cl)cc3)n2n1,·,40.1,–,–
COc1ccc(NC(=O)C(c2cc3c(cc2[N+](=O)[O-])OCO3)N2CCN(C=O)CC2)cc1 (centres undefined),·,·,·,23
COc1cccc(C(=O)Nc2ccc(F)cc2F)c1,–,·,·,45
CCCCNS(=O)(=O)c1ccc(OC)c(C)c1,–,·,·,–
Cc1noc(C)c1COC(=O)c1cc2c3ccccc3n(C)c2s1,–,37,–,–
Cc1ccc(Cl)cc1N1CCN(C(=O)C2CCN(S(=O)(=O)c3cccnc3)CC2)CC1,·,–,–,–
Oc1ccc(N2CCN(C(c3ccccn3)c3nnnn3C3CCCC3)CC2)cc1 (centres undefined),–,·,·,–
Cc1c(C(=O)Nc2ccc(-c3nnc4n3CCCCC4)cc2)oc2ccc(Br)cc12,·,·,·,–
O=C(CN1CCCCC1)Nc1ccc(S(=O)(=O)NC2CCCCC2)cc1,–,–,–,–
Cc1ccccc1-n1nnnc1SC1CCOC1=O (centres undefined),–,35,–,–
Cc1cccc2cc3c(nc12)SC(=NCC1CCCO1)N(Cc1ccco1)C3 (centres undefined),–,–,–,–
Cc1oc(-c2ccccc2)cc1C(=O)Nc1cccc2ccccc12,–,30.3,–,–
SMILES,MT1-MMP txn act,PostGolgi ctrl,PostGolgi yeast,Measles CPE
O=C(COC(=O)c1ccccc1C(=O)c1ccc(Cl)cc1)NC(c1ccccc1)c1ccccc1,·,·,·,–
Cc1ccc(Cl)cc1N1CCN(C(=O)COc2ccc(S(=O)(=O)NC(C)C)cc2)CC1,–,–,–,56.2
CC(=O)N1CCc2cc(S(=O)(=O)NCCC(=O)N3CCN(c4ccccn4)CC3)ccc21,–,35,–,–
CCOC(=O)c1c(CN2CCOCC2)n(-c2ccccc2)c2cc(Br)c(O)cc12,–,41,–,–
CCCCOC(=O)C1=C(C)Nc2ncnn2C1c1ccc(OC)c(OC)c1OC (centres undefined),–,–,–,–
CCCn1nnnc1-c1cccc(Cl)c1,·,–,–,61
O=C(O)CNC(=O)c1nc(-c2ccccc2)n(-c2ccccc2)n1,·,·,·,–
N#CCSCC(=O)Nc1ccc(Br)cc1,–,–,–,73
COC(=O)c1ccc(C(NC(=O)OCc2ccccc2)/C(=C/[C@@H](C)C(=O)NCc2ccncc2)c2cccnc2)cc1 (some centres undefined),–,·,·,·
COc1ccc(/C=N/NC(=O)Cc2csc(Nc3cccc(C(F)(F)F)c3)n2)cc1C,·,–,–,–
Cc1nn(C)c(C)c1CN(C)C(=O)c1cnn2c1NC(c1ccccc1)CC2C(F)(F)F (centres undefined),–,–,–,–
COc1ccc(-c2cn3c(C)c(C(=O)N4CCN(c5ccccc5F)CC4)sc3n2)cc1,–,·,·,·
O=c1c2c(nc3cc(-c4cccc(Cl)c4)[nH]n13)CCC2,2,–,–,–
CC1CC(C)CN(S(=O)(=O)c2ccc(NC(=O)C3COc4ccccc4O3)cc2)C1 (centres undefined),–,38,–,–
O=C(NNS(=O)(=O)c1ccccc1)C(O)(c1ccccc1)c1ccccc1,·,·,·,63
CCc1ccc(OCC(O)CN2CCN(c3ccccc3)CC2)cc1 (centres undefined),–,33,–,–
Cc1ccc(CNC(=O)Cn2cc(C(F)(F)F)ccc2=O)cc1,·,·,·,–
O=C1Nc2ccccc2N(O)N1c1cc(-c2cccc(Cl)c2)no1,–,–,–,33
O=C(NCc1ccccc1)Nc1cccn(Cc2ccccc2F)c1=O,·,·,·,–
CCN(CC)S(=O)(=O)c1ccc2[nH]c(=O)cc(C(=O)Nc3ccc(C)c(S(=O)(=O)N(CC)CC)c3)c2c1,·,·,·,–
C=C(C)Cn1c(N2CCC(Cc3ccccc3)CC2)nc2c1c(=O)[nH]c(=O)n2C,–,54,–,–
